Inconclusive results are not listed. The source made the active and inactive calls. Unless noted, calls come from the whole dose curve; as a rule, active = well fitted curve in either direction with a large enough effect (not every such curve was filed as active); inconclusive = small, poorly fitted or top-dose-only effect, or another doubt; inactive = flat fitted curve, though single readings scatter.
How the values were obtained:
[1] = target: Mitogen-activated protein kinase 10 (Mus musculus) (UniProt Q61831); experiment: JNK3 AlphaScreen Assay (AID 530);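 note: kinase came from lysate of stimulated human HepG2 cells; signal reports phosphorylation of biotinylated GST-cJun 1-79 at Ser73 with 10 µM ATP; % is set by controls: 0 for no effect and ±100 for the full control effect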
Summary of the method: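 Room-temperature AlphaScreen kinase assay; pre-activated HepG2 lysate as JNK3 source, biotin-GST-cJun(1-79) substrate, 10 uM ATP, compound 15 min preincubation.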

[2] = target: Cytochrome P450 3A4 (Homo sapiens) (UniProt P08684); experiment: qHTS Assay for Activators of Cytochrome P450 3A4 (AID 885; active = well fitted curve in the direction sought with a large enough effect; an effect the other way counts as inactive or inconclusive; note: nearly all actives have a fitted effect of over 65% in size)
Sequence of Cytochrome P450 3A4 (Homo sapiens) (P08684 whole entry, looked up): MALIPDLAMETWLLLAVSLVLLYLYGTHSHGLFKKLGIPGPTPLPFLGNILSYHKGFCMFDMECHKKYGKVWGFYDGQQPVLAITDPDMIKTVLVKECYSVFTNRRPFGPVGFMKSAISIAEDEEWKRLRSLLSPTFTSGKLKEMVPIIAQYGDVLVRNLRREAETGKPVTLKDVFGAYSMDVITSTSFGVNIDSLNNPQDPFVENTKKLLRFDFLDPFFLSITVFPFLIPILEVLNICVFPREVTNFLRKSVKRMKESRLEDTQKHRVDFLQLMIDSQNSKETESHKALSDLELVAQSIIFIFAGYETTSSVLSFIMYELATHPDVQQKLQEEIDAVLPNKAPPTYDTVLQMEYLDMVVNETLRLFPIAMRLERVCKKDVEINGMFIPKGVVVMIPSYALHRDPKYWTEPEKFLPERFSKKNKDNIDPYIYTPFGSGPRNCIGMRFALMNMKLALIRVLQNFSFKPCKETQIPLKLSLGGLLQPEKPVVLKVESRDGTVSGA
Summary of the method: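 Human CYP3A4 (20 nM) with Luciferin-PPXE at 25 uM (its KM) in 200 mM KPO4; 10 min compound preincubation, then NADPH regeneration and 60 min reaction at RT. Luciferin read by luminescence; normalized to 57 uM ketoconazole full inhibition.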

[3] = Confirmatory qHTS for small molecule stabilizers of the endoplasmic reticulum resident proteome: Secreted ER Calcium Modulated Protein (SERCaMP) assay (AID 1508628; active = well fitted curve in the direction sought with a large enough effect; an effect the other way counts as inactive or inconclusive; note: nearly all actives have a fitted effect of over 40% in size; note: potency is the fitted concentration of half-maximal effect)
Summary of the method: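 We seeded SH-SY5Y-GLuc-SERCaMP cells, added compounds (three concentrations in the primary run, eleven up to 76.6 uM in confirmation), incubated 16 h, depleted ER calcium with thapsigargin, and read luciferase 4 h later.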

[4] = AP1 Signaling Pathway (AID 357); conditions: ME-180 AP-1-bla reporter, EGF-induced, beta-lactamase ratio, 5 h; at 7.69 µM (top of the series) unless noted;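 note: ME-180 reporter cells stimulated with EGF at its EC50 level; % is set by controls: 0 for no effect and ±100 for the full control effect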
Summary of the method: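 Beta-lactamase reporter under AP-1 response element, ME-180 background. Stimulus: EC50 EGF. Compound exposure 5 h, 37 °C. Detection: CCF4, 2.5 h RT, 460/530 nm. Values: AC50 from titration.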

[5] = NFAT Signaling Pathway (AID 444); conditions: Jurkat NFAT-bla M1, carbachol, beta-lactamase ratio, 5 h; at 7.69 µM (top of the series) unless noted;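 note: carbachol stimulus at about its EC50 of 1 µM final; % is set by controls: 0 for no effect and ±100 for the full control effect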
Summary of the method: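 Read-out: CCF4 FRET ratio (460 nm/530 nm) after 1 h RT dye loading, used for %activity and AC50 from titration series. Cells: Jurkat NFAT-β-lactamase/M1 line, treated with compound plus 1 uM carbachol for 5 h, 37 °C.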

[6] = Stat Signaling Pathway (AID 446); conditions: ME-180 SIE beta-lactamase reporter, IL-6 stimulated, 5 h; at 7.69 µM (top of the series) unless noted;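 note: ME-180 cervical cancer cells given 40 pM IL-6 alongside compound; SIE-controlled beta-lactamase reporter measured as 460/530 nm FRET emission ratio; % is set by controls: 0 for no effect and ±100 for the full control effect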
Summary of the method: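 ME-180 cells carrying a SIE-driven beta-lactamase reporter are stimulated with 40 pM IL-6 for 5 h at 37C in the presence of compound. The 460/530 nm FRET substrate ratio is read after 2.5 h at RT. Data are normalised to 300 pM IL-6 and to 125 nM JAK inhibitor controls.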

[7] = target: Glucocorticoid receptor (Homo sapiens) (UniProt P04150); experiment: GR-GFP Redistribution (AID 450;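 active = compounds whose dose series gives a full or clear partial fitted curve of increased nuclear translocation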; note: potency is the fitted concentration of half-maximal effect); conditions: U2OS GR-GFP nuclear translocation, laser cytometry, 2 h
Sequence of Glucocorticoid receptor (Homo sapiens) (P04150 whole entry, looked up, the tested form may be a part): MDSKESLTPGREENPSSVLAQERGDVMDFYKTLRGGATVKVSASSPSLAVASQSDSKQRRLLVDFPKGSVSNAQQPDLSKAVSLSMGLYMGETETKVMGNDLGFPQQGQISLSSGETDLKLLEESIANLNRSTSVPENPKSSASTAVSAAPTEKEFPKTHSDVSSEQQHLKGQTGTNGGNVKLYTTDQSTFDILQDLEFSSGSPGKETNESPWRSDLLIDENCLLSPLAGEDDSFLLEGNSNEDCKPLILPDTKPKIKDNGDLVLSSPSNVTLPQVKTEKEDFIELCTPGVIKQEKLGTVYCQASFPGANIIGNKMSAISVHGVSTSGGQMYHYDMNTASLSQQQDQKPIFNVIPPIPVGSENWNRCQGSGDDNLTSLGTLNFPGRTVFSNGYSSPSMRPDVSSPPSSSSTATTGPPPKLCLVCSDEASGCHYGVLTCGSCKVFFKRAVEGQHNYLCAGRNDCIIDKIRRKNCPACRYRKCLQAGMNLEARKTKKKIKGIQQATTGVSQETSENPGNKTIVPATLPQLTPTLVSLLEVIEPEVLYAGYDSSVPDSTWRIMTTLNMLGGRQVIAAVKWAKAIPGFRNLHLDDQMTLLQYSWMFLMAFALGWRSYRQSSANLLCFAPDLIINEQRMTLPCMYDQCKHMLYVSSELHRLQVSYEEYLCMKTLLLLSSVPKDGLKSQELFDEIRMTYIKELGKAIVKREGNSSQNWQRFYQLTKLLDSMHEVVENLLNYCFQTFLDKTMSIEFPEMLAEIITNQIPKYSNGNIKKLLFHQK

[8] = target: Glucocorticoid receptor (Homo sapiens) (UniProt P04150); experiment: GR-EFC Redistribution (AID 451; calls by dose curve; note: potency is the fitted concentration of half-maximal effect); conditions: CHO-K1 GR-EFC translocation, beta-gal luminescence, 2 h
Summary of the method: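 Translocation of GR-ED fusion to nuclear EA restores b-gal, read by luminescence after 1 h room-temperature detection. Engineered CHO-K1 biosensor cells, 1,000/well, exposed 2 h at 37 C to titrations up to 46 uM final.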

[9] = target: 3',5'-cyclic-AMP phosphodiesterase 4B (Homo sapiens) (UniProt Q07343); experiment: qHTS Assay for Inhibitors of PDE-IV (AID 607; active = well fitted activation curve with a large enough effect in the main read-out, with a control signal flat, not every such curve was filed as active; note: % of control where 0% means no effect)
Sequence of 3',5'-cyclic-AMP phosphodiesterase 4B (Homo sapiens) (Q07343 whole entry, looked up): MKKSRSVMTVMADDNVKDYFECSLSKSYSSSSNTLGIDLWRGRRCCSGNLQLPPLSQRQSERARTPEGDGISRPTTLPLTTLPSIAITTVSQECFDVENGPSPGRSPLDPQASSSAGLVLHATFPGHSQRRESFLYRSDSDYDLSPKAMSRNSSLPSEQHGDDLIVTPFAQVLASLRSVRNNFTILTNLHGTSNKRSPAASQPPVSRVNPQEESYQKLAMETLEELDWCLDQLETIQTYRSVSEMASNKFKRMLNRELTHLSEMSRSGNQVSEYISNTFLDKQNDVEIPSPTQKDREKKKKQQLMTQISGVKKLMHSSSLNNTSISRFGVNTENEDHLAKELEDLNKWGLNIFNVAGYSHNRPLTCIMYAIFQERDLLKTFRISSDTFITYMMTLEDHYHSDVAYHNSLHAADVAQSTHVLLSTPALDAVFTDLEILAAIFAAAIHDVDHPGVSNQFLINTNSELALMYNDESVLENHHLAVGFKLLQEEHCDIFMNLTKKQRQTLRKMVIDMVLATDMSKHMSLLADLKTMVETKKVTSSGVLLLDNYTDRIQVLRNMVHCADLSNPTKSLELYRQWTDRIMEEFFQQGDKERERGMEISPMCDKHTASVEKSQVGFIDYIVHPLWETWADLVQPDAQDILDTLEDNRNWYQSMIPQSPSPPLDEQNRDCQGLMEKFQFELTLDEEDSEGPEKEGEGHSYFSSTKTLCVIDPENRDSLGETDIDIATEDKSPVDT
Summary of the method: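 HEK293 ACTOne cells with CNG channel (1000/well), endogenous PDE4; membrane potential dye, compounds up to 22.9 uM final. Fluorescence Ex 535/Em 590; RO 20-1724 (100 uM final) as reference.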

[10] = target: Lysosomal acid glucosylceramidase (Homo sapiens) (UniProt P04062); experiment: Glucocerebrosidase-p2 (AID 348; in the data active = potency below about 10 µM; note: potency is the fitted concentration of half-maximal effect); conditions: purified GBA, blue fluorogenic substrate, 40 min
Sequence of Lysosomal acid glucosylceramidase (Homo sapiens) (P04062 whole entry, looked up): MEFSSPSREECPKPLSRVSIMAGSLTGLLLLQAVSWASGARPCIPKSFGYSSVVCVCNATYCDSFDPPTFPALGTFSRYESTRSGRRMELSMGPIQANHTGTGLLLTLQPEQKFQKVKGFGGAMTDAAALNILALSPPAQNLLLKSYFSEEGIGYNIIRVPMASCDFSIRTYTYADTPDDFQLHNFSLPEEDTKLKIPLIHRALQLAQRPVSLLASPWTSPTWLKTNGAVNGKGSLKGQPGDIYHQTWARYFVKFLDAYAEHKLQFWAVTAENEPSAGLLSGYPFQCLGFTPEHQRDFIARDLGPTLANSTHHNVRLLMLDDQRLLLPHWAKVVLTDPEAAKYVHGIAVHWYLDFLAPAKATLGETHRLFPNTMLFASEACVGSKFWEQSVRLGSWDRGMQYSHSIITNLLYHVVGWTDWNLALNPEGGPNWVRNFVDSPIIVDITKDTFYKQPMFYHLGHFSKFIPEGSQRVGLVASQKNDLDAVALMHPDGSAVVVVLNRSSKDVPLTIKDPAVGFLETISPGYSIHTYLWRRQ
Summary of the method: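 Compounds titrated from 0.6 nM upwards against 0.2 nM enzyme in pH 5.9 citric acid/KH2PO4, taurocholate, tween-20; blue fluorogenic substrate 80 uM, 40 min room temperature, stopped and read Ex 365/Em 440 for AC50.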

[11] = target: Cytochrome P450 1A2 (Homo sapiens) (UniProt P05177); experiment: p450-cyp1a2 (AID 410; calls by dose curve; note: potency is the fitted concentration of half-maximal effect;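 for activity change, negative = inhibition: -100% = full effect of reference inhibitor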)
Sequence of Cytochrome P450 1A2 (Homo sapiens) (P05177 whole entry, looked up): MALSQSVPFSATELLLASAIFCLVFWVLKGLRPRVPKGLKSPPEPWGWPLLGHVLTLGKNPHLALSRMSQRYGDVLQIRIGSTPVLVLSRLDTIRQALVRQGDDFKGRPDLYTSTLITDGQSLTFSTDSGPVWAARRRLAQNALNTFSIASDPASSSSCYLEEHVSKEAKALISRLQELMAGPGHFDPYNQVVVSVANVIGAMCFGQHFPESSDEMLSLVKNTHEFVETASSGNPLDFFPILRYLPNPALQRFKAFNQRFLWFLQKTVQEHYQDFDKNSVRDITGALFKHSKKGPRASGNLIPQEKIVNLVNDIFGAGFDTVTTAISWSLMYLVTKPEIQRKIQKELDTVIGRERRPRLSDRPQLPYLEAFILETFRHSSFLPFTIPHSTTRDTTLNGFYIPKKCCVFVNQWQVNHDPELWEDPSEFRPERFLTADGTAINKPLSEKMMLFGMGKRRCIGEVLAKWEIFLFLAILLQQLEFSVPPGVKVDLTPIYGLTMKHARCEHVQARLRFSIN
Summary of the method: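 Human CYP1A2 (20nM) demethylated Luciferin-ME at its Km (100uM) in 100mM KPO4. After 10 min compound preincubation, NADPH regeneration ran the reaction 60 min at room temperature. Luciferin was read by luminescence, normalized to 57 uM furafylline.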

[12] = qHTS Assay for Lipid Storage Modulators (AID 1519; calls by dose curve); conditions: Drosophila S3 cells, BODIPY lipid droplet/cell ratio, laser cytometry, cells loaded with oleic acid; for activity change, negative = inhibition: at 57.5 µM (top of the series)
Summary of the method: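 Cells seeded at 5,000 per well were treated with compounds over a concentration series and loaded with oleic acid (400 uM, as added). Lipid droplet fluorescence (488 nm excitation, 500-530 nm channel) was read by laser-scanning cytometry and normalized to 20 uM Triacsin C.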

[13] = target: Dual specificity protein kinase CLK4 (Homo sapiens) (UniProt Q9HAZ1); experiment: qHTS Assay for Inhibitors of CDC-like Kinase 4 (Kinase-Glo Assay) (AID 1770; active = well fitted curve in the direction sought with a large enough effect; an effect the other way counts as inactive or inconclusive; note: nearly all actives have a fitted effect of over 65% in size; note: potency is the fitted concentration of half-maximal effect)
Sequence of Dual specificity protein kinase CLK4 (Homo sapiens) (Q9HAZ1 whole entry, looked up): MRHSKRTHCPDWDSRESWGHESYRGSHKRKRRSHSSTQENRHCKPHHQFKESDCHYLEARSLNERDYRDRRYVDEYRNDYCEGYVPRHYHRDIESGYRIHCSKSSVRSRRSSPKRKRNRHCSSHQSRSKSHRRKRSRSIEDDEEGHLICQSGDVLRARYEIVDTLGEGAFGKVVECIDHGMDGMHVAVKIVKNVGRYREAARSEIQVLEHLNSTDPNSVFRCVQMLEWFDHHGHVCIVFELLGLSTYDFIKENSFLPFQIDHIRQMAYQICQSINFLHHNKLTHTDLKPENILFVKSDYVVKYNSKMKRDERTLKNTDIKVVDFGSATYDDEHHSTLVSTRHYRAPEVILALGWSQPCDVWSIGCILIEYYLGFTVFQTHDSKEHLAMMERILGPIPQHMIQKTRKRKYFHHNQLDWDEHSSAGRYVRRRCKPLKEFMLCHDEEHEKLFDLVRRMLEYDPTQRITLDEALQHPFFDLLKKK
Summary of the method: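 Readout: Kinase-Glo luminescence from ATP left after a 4.5 h room-temperature reaction of 25 nM Clk4 with 100 uM RS peptide and 1 uM ATP (final). Buffer: 25 mM Tris pH 7.5, 10 mM MgCl2.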

[14] = target: Dual specificity protein kinase CLK4 (Homo sapiens) (UniProt Q9HAZ1); experiment: qHTS Assay for Inhibitors of CDC-like Kinase 4 (ADP-Glo Assay) (AID 1771; active = well fitted curve in the direction sought with a large enough effect; an effect the other way counts as inactive or inconclusive; note: nearly all actives have a fitted effect of over 70% in size; note: potency is the fitted concentration of half-maximal effect)
Summary of the method: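 Clk4 (25 nM) was incubated 1 hr at room temperature with 100 uM RS repeat peptide and 1 uM ATP in buffer with 2 mM MgCl2, 0.5 mM EGTA, 2.5 mM DTT. ADP formed was quantified by ADP-Glo luminescence.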

[15] = target: Dual specificity protein kinase CLK4 (Homo sapiens) (UniProt Q9HAZ1); experiment: qHTS Assay for Inhibitors of CDC-like Kinase 4 (ADP-FP Assay) (AID 1795; active = well fitted curve in the direction sought with a large enough effect; an effect the other way counts as inactive or inconclusive; note: nearly all actives have a fitted effect of over 60% in size; note: potency is the fitted concentration of half-maximal effect)
Summary of the method: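 FP readout: Orange Transcreener ADP2 tracer (4 nM) plus ADP antibody, read after 30 min at room temperature. Kinase step: 6.25 nM Clk4, 100 uM RS peptide, 1 uM ATP, pH 7.5, 1 h.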

[16] = target: Rap guanine nucleotide exchange factor 3 (Homo sapiens) (UniProt O95398); experiment: Confirmatory qHTS for agonist of cAMP-regulated guanine nucleotide exchange factor 3 (EPAC1) (AID 1645881; active = well fitted curve in the direction sought with a large enough effect; an effect the other way counts as inactive or inconclusive;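 note: EPAC1 catalysed release of BODIPY-GDP from Rap1B seen as fluorescence loss; 100% = effect of cAMP agonist control; nearly all actives have a fitted effect of over 75% in size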)
[17] = target: Rap guanine nucleotide exchange factor 4 (Homo sapiens) (UniProt Q8WZA2); experiment: Confirmatory qHTS for agonist of cAMP-regulated guanine nucleotide exchange factor 4 (EPAC2) (AID 1645884; active = well fitted curve in the direction sought with a large enough effect; an effect the other way counts as inactive or inconclusive;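 note: nucleotide exchange releases bodipy-GDP from Rap1 and this lowers its fluorescence; % is set by controls: 0 for no effect and ±100 for the full control effect; nearly all actives have a fitted effect of over 65% in size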)
[18] = target: Ubiquitin carboxyl-terminal hydrolase 1 (Homo sapiens) (UniProt O94782); experiment: Inhibitors of USP1/UAF1: Pilot qHTS (AID 504865; active = well fitted curve in the direction sought with a large enough effect; an effect the other way counts as inactive or inconclusive;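 note: rhodamine fluorescence freed from ubiquitin-rhodamine substrate followed over time; top concentration of the series differs between compounds; % is set by controls: 0 for no effect and ±100 for the full control effect; nearly all actives have a fitted effect of over 35% in size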)
Sequence of Ubiquitin carboxyl-terminal hydrolase 1 (Homo sapiens) (O94782 whole entry, looked up): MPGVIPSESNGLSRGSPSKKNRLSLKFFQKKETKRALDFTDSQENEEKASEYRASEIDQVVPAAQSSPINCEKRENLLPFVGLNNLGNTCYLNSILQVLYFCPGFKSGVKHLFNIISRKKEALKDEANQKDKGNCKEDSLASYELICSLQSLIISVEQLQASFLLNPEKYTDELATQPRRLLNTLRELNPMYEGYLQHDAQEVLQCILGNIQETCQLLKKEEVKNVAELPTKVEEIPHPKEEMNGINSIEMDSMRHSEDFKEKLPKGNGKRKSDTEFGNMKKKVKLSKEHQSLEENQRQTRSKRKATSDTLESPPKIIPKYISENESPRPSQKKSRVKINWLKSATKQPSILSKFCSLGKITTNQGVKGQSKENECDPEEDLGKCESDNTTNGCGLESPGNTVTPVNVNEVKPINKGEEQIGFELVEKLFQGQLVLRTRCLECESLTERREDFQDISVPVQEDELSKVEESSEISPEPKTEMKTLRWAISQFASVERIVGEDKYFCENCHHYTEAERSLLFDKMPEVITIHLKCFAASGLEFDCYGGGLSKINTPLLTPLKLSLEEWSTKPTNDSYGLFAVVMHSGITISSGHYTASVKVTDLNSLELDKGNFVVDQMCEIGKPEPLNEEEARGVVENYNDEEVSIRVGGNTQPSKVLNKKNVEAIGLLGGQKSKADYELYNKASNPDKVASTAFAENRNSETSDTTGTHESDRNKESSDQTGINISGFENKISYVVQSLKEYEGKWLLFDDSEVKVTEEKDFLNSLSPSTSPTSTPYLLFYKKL
Summary of the method: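 1nM USP1/UAF1 + cpd, 15 min RT; start w/ Ub-Rho 150nM final; kinetic FL 480/540 nm, 6 reads q60 s. Buffer 50mM HEPES pH 7.8, 0.5mM EDTA, 1mM TCEP, 0.01% Tween-20, 0.1 mg/ml BSA.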

[19] = measured here: cell count channel max response
[20] = measured here: lipid channel max response

SMILES	outcome [1]	Potency [2]	Potency [3]	activity change, negative = inhibition [4]	activity change, negative = inhibition [5]	activity, negative = inhibition [6]	Potency [7]	Potency [8]	Potency [9]	Potency [10]	Potency [11]	activity change, negative = inhibition [12]	max response [12, 19]	max response [12, 20]	Potency [13]	Potency [14]	Potency [15]	outcome [16]	outcome [17]	Potency [18]
CC(C)(c1cc(Br)c(O)c(Br)c1)c1cc(Br)c(O)c(Br)c1	inactive	inactive	inactive																	
COc1cccc(Cn2c(=O)c(C)nc3cnc(N4CCNCC4)nc32)c1	inactive		35.5 µM (active)	4.85% (inactive)	-10.9% (inactive)	-3.45% (inactive)	> 9.22 µM (inactive)	> 46 µM (inactive)	inactive											
CCNc1ncc2nc(CCc3ccccc3)c(=O)n(-c3ccccc3)c2n1	inactive	inactive	35.5 µM (active)	-30.4% (inactive)	-2.92% (inactive)	16.3% (inactive)	> 9.22 µM (inactive)	> 46 µM (inactive)		> 11.4 µM (inactive)	1.26 µM (active)									
O=C(c1cc(C(F)(F)F)cc(C(F)(F)F)c1)N1CCC2(CC1)CCN(c1ccccn1)CC2	inactive			-6.99% (inactive)		-1.33% (inactive)		> 46 µM (inactive)	inactive	10.2 µM (inactive)	inactive	-8.11% (inactive)	10.4%	1.85%						
Cc1ccccc1-c1nccc(Nc2ccc(F)cc2)n1	inactive		inactive	-8.14% (inactive)	-3.97% (inactive)	-11% (inactive)	> 46 µM (inactive)	> 46 µM (inactive)		> 11.4 µM (inactive)					inactive	inactive	inactive	inactive	inactive	
c1ccc2c(N3CCNCC3)nc(-c3ccc4c(c3)OCO4)nc2c1	inactive	inactive	20 µM (active)	14.9% (inactive)	11.9% (inactive)	7.14% (inactive)		> 46 µM (inactive)	inactive	> 11.4 µM (inactive)	12.6 µM (active)									inactive
COCCn1c(=O)c(-c2ccc(Cl)cc2)nc2cnc(OC)nc21	inactive	inactive	inactive	5.96% (inactive)	0.766% (inactive)	-10.9% (inactive)	> 9.22 µM (inactive)	> 46 µM (inactive)	inactive	> 11.4 µM (inactive)	0.398 µM (active)									
c1cncc(-c2nc(N3CCNCC3)c3ccccc3n2)c1	inactive	inactive	22.4 µM (active)	8.36% (inactive)	7.65% (inactive)	4.77% (inactive)	> 46 µM (inactive)	> 46 µM (inactive)	inactive	> 11.4 µM (inactive)	2.51 µM (active)									inactive
FC(F)(F)c1ccccc1-c1nc(N2CCNCC2)c2ccccc2n1	inactive		20 µM (active)	6.77% (inactive)		11.2% (inactive)	> 46 µM (inactive)	> 46 µM (inactive)	inactive	> 11.4 µM (inactive)	10 µM (active)	7.02% (inactive)	13.7%	21.9%						inactive
CN(C)c1ncc2ncc(=O)n(CCc3ccccc3)c2n1	inactive		39.8 µM (active)	-21.4% (inactive)	-10.8% (inactive)	-10.8% (inactive)	> 9.22 µM (inactive)	> 46 µM (inactive)		> 11.4 µM (inactive)	0.794 µM (active)				6.31 µM (active)	6.31 µM (active)	5.01 µM (active)			inactive
COc1cccc(Nc2ncc3nc(-c4ccccc4)c(=O)n(C[C@H]4CCCO4)c3n2)c1	inactive		39.8 µM (active)		-8.66% (inactive)	4.51% (inactive)		> 46 µM (inactive)	inactive	> 11.4 µM (inactive)										
c1ccc(-c2cccc(N3CC4(CCNCC4)C3)c2)cc1				14.2% (inactive)	6.24% (inactive)	3.73% (inactive)		> 46 µM (inactive)	inactive	> 11.4 µM (inactive)	12.6 µM (active)	-6.46% (inactive)	-7.34%	-10.1%						
CN1CCN(c2nc(-c3ccc4c(c3)OCO4)nc3ccccc23)CC1	inactive		20 µM (active)	21.8% (inactive)		-4.65% (inactive)	> 46 µM (inactive)	> 46 µM (inactive)		> 11.4 µM (inactive)		8.71% (inactive)	28%	35.9%	17.8 µM (active)	15.8 µM (active)	14.1 µM (active)			inactive
Cc1ccccc1-c1nc(N2CCNCC2)c2ccccc2n1	inactive	inactive	12.6 µM (active)	12.7% (inactive)	2.71% (inactive)	-10.4% (inactive)	> 46 µM (inactive)	> 46 µM (inactive)	inactive	> 11.4 µM (inactive)	5.01 µM (active)	4.63% (inactive)	23.8%	27.5%						inactive

— PubChem BioAssay (NCATS)
